# High-throughput results from PubChem.
# SRC1 TRFRET art – flags TR-FRET format artefacts in PPARgamma SRC-1 recruitment agonist screen; TR-FRET detection artefact counter-screen, emission ratio; active compounds read high; TR-FRET ratio at 8 µM; 99,000 compounds, 0.34% hits; in the data active = TR-FRET ratio above about 2300
# SRC2 TRFRET art – TR-FRET artefact, counter-screen to PPARgamma/SRC-2 agonist assay; active compounds read high; TR-FRET ratio at 8 µM; 200,000 compounds, 0.4% hits
# PPARg SRC3 recr – PPARgamma-driven SRC-3 recruitment agonism; biochemical PPARgamma/SRC-3 coactivator recruitment assay; activation, % at 8 µM; 200,000 compounds, 0.26% hits; AID 731; in the data active = activation above about 23%;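 note: 0% = DMSO and 100% = reference agonist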
# Target sequence (P37231 whole entry, looked up): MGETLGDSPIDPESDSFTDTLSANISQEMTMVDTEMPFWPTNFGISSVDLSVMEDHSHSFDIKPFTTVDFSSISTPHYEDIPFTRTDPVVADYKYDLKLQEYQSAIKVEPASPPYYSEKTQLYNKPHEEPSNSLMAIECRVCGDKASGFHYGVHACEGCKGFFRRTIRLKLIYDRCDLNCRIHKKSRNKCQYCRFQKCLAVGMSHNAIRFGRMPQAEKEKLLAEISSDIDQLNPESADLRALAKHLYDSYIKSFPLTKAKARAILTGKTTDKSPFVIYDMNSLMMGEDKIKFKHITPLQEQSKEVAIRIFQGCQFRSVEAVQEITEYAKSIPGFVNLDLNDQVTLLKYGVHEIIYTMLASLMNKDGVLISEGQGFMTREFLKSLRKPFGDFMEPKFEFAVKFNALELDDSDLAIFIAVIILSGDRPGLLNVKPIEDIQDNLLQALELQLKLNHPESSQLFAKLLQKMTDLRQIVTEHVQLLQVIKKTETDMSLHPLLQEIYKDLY
# PPARg SRC1 recr – promotes SRC-1 coactivator recruitment by human PPARgamma. P37231. PPARgamma-SRC-1 coactivator recruitment biochemical assay. activation, % at 8 µM. 200,000 compounds, 0.41% hits. AID 631; in the data active = activation above about 19%;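 note: 0% = DMSO and 100% = reference agonist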
# PPARg SRC-2 ag – PPARgamma-driven SRC-2 recruitment agonism | P37231 | PPARgamma LBD-SRC-2 recruitment, biochemical | activation, % at 8 µM | 200,000 compounds, 0.34% hits | AID 1032; in the data active = activation above about 22%;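 note: 0% = vehicle and 100% = reference agonist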
# SRC3 TRFRET art – flags TR-FRET format artefacts in PPARgamma SRC-3 recruitment agonist screen | 99,000 compounds, 0.39% hits | TR-FRET ratio at 8 µM | TR-FRET artefact counter-screen, PPARgamma/SRC-3 format; active compounds read high | AID 1048
# An asterisk follows results filed as active; x = no result shown. Sampled rows, rich in hits. Any-hit rate of the full collection: about 0.9%. Cut-off read from the data, not from the text of the source, unless noted: active = TR-FRET ratio above about 2000; inactive = the rest.
SMILES,SRC1 TRFRET art,SRC2 TRFRET art,PPARg SRC3 recr,PPARg SRC1 recr,PPARg SRC-2 ag,SRC3 TRFRET art
CCOc1ccc(-c2cn(-c3cccc(SC)c3)c(=O)[nH]2)cc1,1802,1465,3.9,5.0,-6.3,1579
N#CC(c1nc2ccccc2nc1N1CCCC1)S(=O)(=O)c1ccccc1 (stereo not drawn),x,1401,-7.6,10.4,-6.3,x
Cn1c(C(=O)OCC(=O)NCc2ccco2)cc2sccc21,x,1382,-2.0,-3.7,1.7,x
COc1ccc(-c2ccc(C#N)c(SCC(=O)NCCc3ccccc3)n2)cc1OC,1821,2078*,2.2,1.2,11.3,1706
COc1ccc(C2(C)NC(=O)N(CC(=O)Nc3ccc(-c4nc5ccc(C)cc5s4)cc3)C2=O)cc1 (stereo not drawn),2469*,1907,-0.5,5.7,4.2,2403*
CCN(CC)c1c(-c2ccccc2)c2cc(C)ccc2[nH]c1=O,2033,1789,5.3,3.5,5.9,1590
CCc1cc2ccc(OC)cc2nc1SCC(=O)NNC(=O)c1ccco1,2083,2005*,10.0,15.4,20.7,1814
COc1ccc(C2CC(c3ccccc3)=NN2C(=S)Nc2ccccc2)cc1 (stereo not drawn),2274,2014*,14.3,14.3,21.5,2233*
O=C(NC(Cc1ccccc1)C(=O)O)/C(=C/c1ccco1)NC(=O)c1cccc(Br)c1 (stereo not drawn),1518,1560,1.9,4.9,-4.1,1556
CC1Cc2ccccc2N1S(=O)(=O)c1cccc(C(=O)NCCCn2ccnc2)c1 (stereo not drawn),1715,1705,1.8,-4.4,3.9,1694
CCOc1ccc(N/C=C/C(=O)c2ccc3ccccc3c2)c([N+](=O)[O-])c1,x,1478,-1.2,-6.4,-2.6,x
CCCn1cc(SCC(=O)Nc2ccc3c(c2)OCO3)c2ccccc21,x,1751,15.1,5.4,10.9,x
S=C(c1ccc(-c2ccc(Cl)cc2)o1)N1CCCCC1,x,1533,-0.8,-1.6,-5.7,x
COc1ccc(N(CC(=O)NC2CCCCC2)C(=O)CNC(=O)c2ccco2)cc1,1886,1552,3.7,3.5,3.9,1524
CSc1ccccc1NC(=O)Cn1c(-c2cscn2)nc2ccccc21,x,1477,2.9,24.3*,1.1,x
COc1ccc2sc3c(=O)[nH]c4ccccc4c3c2c1,x,1611,7.5,144.7*,1.5,x
Cc1nc2ccc(NS(=O)(=O)c3ccc4c(c3)OCCO4)cc2s1,x,1590,-4.4,-2.1,12.0,x
O=C(CSc1nc2cc(Cl)ccc2s1)c1cc2ccccc2o1,x,2199*,1.4,2.9,8.0,x
CC1CC(C)(C)NC(=S)N1CCCC(=O)N1CCN(c2ccccc2F)CC1 (stereo not drawn),2350*,1431,-3.2,11.4,-6.2,1491
O=C(c1cccc(C(F)(F)F)c1)N1CCN(c2cc(=O)[nH]nc2-c2ccccc2)CC1,x,1357,33.0*,-9.1,-10.1,x
COc1cc2c(cc1NC(=O)CSc1nnc(Cc3cccs3)n1C)oc1ccccc12,x,1490,-11.1,4.8,1.9,x
CCc1nc(SCC(=O)NCCc2ccccc2)c2oc3ccccc3c2n1,x,2202*,2.8,-4.2,12.9,x
CCN(C(=O)COC(=O)c1cc(-c2ccccc2)nc2ccc(Br)cc12)C1CCS(=O)(=O)C1 (stereo not drawn),2327*,1887,9.8,15.7,4.0,2241*
COc1cccc(-c2nc(-c3ccc(NC(=O)Cc4ccccc4OC)cc3)no2)c1,x,1985*,0.0,-2.0,-4.5,x
CCC(=O)N1CCN(c2nc3ccccc3s2)CC1,x,1508,8.7,0.0,3.9,x
SMILES,SRC1 TRFRET art,SRC2 TRFRET art,PPARg SRC3 recr,PPARg SRC1 recr,PPARg SRC-2 ag,SRC3 TRFRET art
Cc1nc(SCC(=O)NC(C)c2ccccc2)c2oc3ccccc3c2n1 (stereo not drawn),x,1582,4.1,6.2,5.7,x
C=CCn1c(Cc2cccs2)nnc1SCC(=O)c1ccc(F)cc1,x,1726,3.4,21.4*,6.4,x
CCSc1nc(-c2cccnc2)ccc1C#N,1828,1412,-1.1,3.9,0.3,1471
COc1ccc(C(=O)NCc2ccc3c(c2)cc(C)n3C)cc1OC,1553,1671,-2.9,-6.7,5.8,1606
Cc1ccc(CNC(=O)COc2ccc(C(=O)c3ccc(F)cc3)cc2)cc1,2702*,1529,-2.2,39.1*,4.7,1604
COc1c(Cl)cc(Cl)cc1CNCCO,1689,1548,3.5,4.9,-2.1,1757
COc1cccc(NC(=O)Cc2nc(-c3ccccc3)sc2-c2ccc(C)cc2)c1,3241*,2590*,3.0,2.0,-6.4,3358*
O=C(NCCOC(=O)c1ccc(Cl)cc1)c1cccnc1,x,1559,-1.1,-0.8,6.1,x
